According to PubChem BioAssay (NCI):
About 83,000 compounds went through this panel and 20% of them were active in at least one assay; those are over-represented in the sample as a whole.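 Treatment: one concentration, 48 hours, 96-well format. Scoring: percent growth, with anything below 10 considered active.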 The source made the active and inactive calls.

What was measured:
Assay in all cases: NCI-60 one-dose screen, 48 h (100 = growth as untreated, 0 = no growth, -100 = all killed)
Conditions in all cases: 10 µM unless noted
T-47D breast = test system: T-47D breast
BT-549 breast = test system: BT-549 breast
MDA-MB-435 melanoma = test system: MDA-MB-435 melanoma
SW-620 colon = test system: SW-620 colon
MCF7 breast = test system: MCF7 breast
HCT-116 colon = test system: HCT-116 colon
HCC-2998 colon = test system: HCC-2998 colon
KM12 colon = test system: KM12 colon

Measured: growth

O=C(Nc1ccc(-n2ccc3c(NC(=O)c4ccccc4)ncnc32)cc1)c1cccc(C(F)(F)F)c1
inactive: T-47D breast 57.8% | BT-549 breast 51.9% | MDA-MB-435 melanoma 38.3% | SW-620 colon 29.1% | MCF7 breast 36.4% | HCT-116 colon 22.3% | HCC-2998 colon 59.8% | KM12 colon 30%

Cc1cn(C2CC(F)C(CO)O2)c(=O)[nH]c1=O (stereo not drawn)
inactive: T-47D breast 98% | BT-549 breast 80.7% | MDA-MB-435 melanoma 78.2% | SW-620 colon 115% | MCF7 breast 113% | HCT-116 colon 95.6% | HCC-2998 colon 100% | KM12 colon 99.1%

CC(C)CNCC(=O)Nc1ccc(Cc2ccc(NC(=O)CNCC(C)C)cc2)cc1
inactive: T-47D breast 68% | BT-549 breast 51.7% | MDA-MB-435 melanoma 88.5% | SW-620 colon 77.5% | MCF7 breast 43.8% | HCT-116 colon 36.4% | HCC-2998 colon 36.6% | KM12 colon 67.7%

COc1ccc(-c2nn(-c3ccc(NC(=O)c4ccc(Cl)c(C(F)(F)F)c4)cc3)cc2-c2ccncc2)cc1Cl
inactive: T-47D breast 46.1% | BT-549 breast 40.5% | MDA-MB-435 melanoma 23.2% | SW-620 colon 16% | MCF7 breast 22.5% | HCT-116 colon 15.8% | KM12 colon 14.8%
active: HCC-2998 colon 9.69%

CS(=O)(=O)Nc1cccc(-c2ccc3ncnc(Nc4cncc(Cl)c4)c3c2)c1
inactive: BT-549 breast 34.8% | MDA-MB-435 melanoma 49.9% | SW-620 colon 33.2% | MCF7 breast 15.6% | HCT-116 colon 30.4% | HCC-2998 colon 39.2% | KM12 colon 32.7%
active: T-47D breast -21.9%

Nc1nc(=S)ss1
inactive: T-47D breast 98.9% | BT-549 breast 101% | MDA-MB-435 melanoma 102% | SW-620 colon 99.2% | MCF7 breast 98.3% | HCT-116 colon 97.3% | HCC-2998 colon 97% | KM12 colon 111%

C=C1C(=O)O[C@H]2[C@H]1CC/C(COC(=O)n1ccnc1C)=C\CC[C@@]1(C)O[C@@H]21
inactive: T-47D breast 85% | BT-549 breast 97.3% | MDA-MB-435 melanoma 99.5% | SW-620 colon 85% | MCF7 breast 87.8% | HCT-116 colon 89% | HCC-2998 colon 103% | KM12 colon 103%

COc1cc2c(cc1OCCCCC(=O)Nc1ccc(-c3nc4ccccc4s3)cc1)N=C[C@@H]1CCCN1C2=O
active: BT-549 breast -76.4% | MDA-MB-435 melanoma -70.8% | SW-620 colon -16.9% | MCF7 breast 1.14% | HCT-116 colon 5.56% | HCC-2998 colon -62% | KM12 colon -58.7%
inactive: T-47D breast 14.7%

O=C(Nc1ccc(-n2cc(-c3ccncc3)c(-c3ccc(O)c(Cl)c3)n2)cc1)c1ccc(Cl)c(C(F)(F)F)c1
inactive: T-47D breast 39.8% | BT-549 breast 14.9% | MDA-MB-435 melanoma 16% | SW-620 colon 26.7% | MCF7 breast 20.9% | HCC-2998 colon 25.9% | KM12 colon 15%
active: HCT-116 colon 9.26%

COc1ccc(C2=NN(C(=O)COc3ccc(Cl)cc3)C(O)(c3cc(F)c(Cl)cc3Cl)C2)cc1OC (stereo not drawn)
inactive: HCC-2998 colon 78.4% | KM12 colon 60.4%
active: T-47D breast -51.1% | BT-549 breast -76% | MDA-MB-435 melanoma 8.66% | SW-620 colon -84.8% | MCF7 breast 7.79% | HCT-116 colon -69.1%

O=C(O)c1ccc(-n2cc(/C=N/Nc3ccc(Cl)cc3)c(-c3ccc(F)c(F)c3)n2)cc1
inactive: T-47D breast 65.9% | BT-549 breast 70% | MDA-MB-435 melanoma 86.5% | SW-620 colon 61.3% | MCF7 breast 46.5% | HCT-116 colon 47.5% | HCC-2998 colon 82.6% | KM12 colon 69.2%

Cc1cc(O[C@@H]2O[C@@H](C)[C@H](O)[C@@H](O)[C@H]2O)c2c3c(c(O[C@@H]4O[C@@H](C)[C@H](O)[C@@H](O)[C@H]4O)cc2c1)C(=O)c1c(O)cccc1C3=O
active: BT-549 breast 6.47%
inactive: T-47D breast 56.6% | MDA-MB-435 melanoma 92.8% | SW-620 colon 93.4% | MCF7 breast 81% | HCT-116 colon 81% | HCC-2998 colon 91.1% | KM12 colon 86.8%

Cc1cn(-c2nc3c(c(NCc4ccccc4)n2)COCC3)c2cccc(C(N)=O)c12
inactive: T-47D breast 62.7% [0.5 µM] | BT-549 breast 89% [0.5 µM] | MDA-MB-435 melanoma 63.9% [0.5 µM] | SW-620 colon 86.1% [0.5 µM] | MCF7 breast 35.5% [0.5 µM] | HCT-116 colon 11.4% [0.5 µM] | HCC-2998 colon 69.9% [0.5 µM] | KM12 colon 63.2% [0.5 µM]

O[C@@H]1CCO[C@H](c2ccc3ccccc3c2)C1
inactive: T-47D breast 89.4% | BT-549 breast 105% | MDA-MB-435 melanoma 106% | SW-620 colon 105% | MCF7 breast 103% | HCT-116 colon 96.6% | HCC-2998 colon 98.6% | KM12 colon 104%

COc1cc(NC(C)CCCN2C(=O)c3ccccc3C2=O)c2nccc(C)c2c1OC (stereo not drawn)
inactive: T-47D breast 78.2% | BT-549 breast 113% | MDA-MB-435 melanoma 104% | SW-620 colon 93.5% | MCF7 breast 40.4% | HCT-116 colon 87.8% | HCC-2998 colon 113% | KM12 colon 97.4%

CCn1c(SCC(=O)c2ccc(Br)cc2)nnc1-c1cc2c([nH]c3ccccc32)c(-c2cccc(O)c2)n1
inactive: T-47D breast 29.4% | BT-549 breast 71.9% | MDA-MB-435 melanoma 31.3% | SW-620 colon 94.1% | MCF7 breast 40.5% | HCT-116 colon 70.1% | HCC-2998 colon 98.4% | KM12 colon 66.5%

O=C1CCC(=O)N1C1CCCCC1
inactive: T-47D breast 85.8% | BT-549 breast 102% | MDA-MB-435 melanoma 99.5% | SW-620 colon 105% | MCF7 breast 96.2% | HCT-116 colon 99% | HCC-2998 colon 103% | KM12 colon 101%

O=S(=O)(Nc1cccc2cc(OS(=O)(=O)c3ccccc3)ccc12)c1ccccc1
active: MDA-MB-435 melanoma -13.8%
inactive: T-47D breast 45.5% | BT-549 breast 45.4% | SW-620 colon 29.5% | MCF7 breast 36.8% | HCT-116 colon 25.4% | HCC-2998 colon 96.4% | KM12 colon 36.3%

CN(C)c1ccc(/C=N/n2c(-c3cc(F)c(Cl)cc3Cl)nn(CN3CCOCC3)c2=S)cc1
inactive: T-47D breast 94.1% | BT-549 breast 91.3% | MDA-MB-435 melanoma 80.7% | SW-620 colon 109% | MCF7 breast 118% | HCT-116 colon 92.6% | HCC-2998 colon 111% | KM12 colon 102%

Cc1cc(SCc2ccc(Cl)cc2Cl)nc(SCc2ccc(Cl)cc2Cl)n1
inactive: T-47D breast 114% | BT-549 breast 106% | MDA-MB-435 melanoma 97.2% | SW-620 colon 101% | MCF7 breast 92.8% | HCT-116 colon 95.9% | HCC-2998 colon 100% | KM12 colon 97.4%

COc1ccc2c(c1)O/C(=C/c1ccc(OCC(=O)Nc3ccc(S(N)(=O)=O)cc3)cc1)C2=O
inactive: T-47D breast 97.2% | BT-549 breast 99.6% | MDA-MB-435 melanoma 103% | SW-620 colon 107% | MCF7 breast 104% | HCT-116 colon 95.2% | HCC-2998 colon 105% | KM12 colon 99.5%

CN1CCN(CC(O)COc2c(Br)c(Br)c(Br)c3c2OC(C)(C)C3)CC1 (stereo not drawn)
inactive: T-47D breast 81.3% | BT-549 breast 78.4% | MDA-MB-435 melanoma 18.7% | SW-620 colon 47.3% | MCF7 breast 59.5% | HCT-116 colon 20.7% | HCC-2998 colon 12.4% | KM12 colon 57.2%

CC1CCC(C(C)C)C(NN)C1 (stereo not drawn)
inactive: T-47D breast 80.2% | BT-549 breast 105% | MDA-MB-435 melanoma 110% | SW-620 colon 104% | MCF7 breast 100% | HCT-116 colon 106% | HCC-2998 colon 97.9% | KM12 colon 105%

CCCC(=O)Oc1ccc(/C(=C(\C)c2ccc(OC)cc2)c2ccc(OCCN3CCCCC3)cc2)cc1
inactive: T-47D breast 32.7% | BT-549 breast 82.2% | MDA-MB-435 melanoma 84.2% | SW-620 colon 87.5% | MCF7 breast 28.3% | HCT-116 colon 55.7% | HCC-2998 colon 91% | KM12 colon 75.6%

Cc1ccc[n+](CC(=O)c2cccc3ccccc23)c1
inactive: T-47D breast 91.9% | BT-549 breast 93.8% | MDA-MB-435 melanoma 102% | SW-620 colon 106% | MCF7 breast 98.6% | HCT-116 colon 99.6% | HCC-2998 colon 104% | KM12 colon 103%

O=C(c1ccccc1)[C@H]1[C@@H]2CCCN2[C@]2(C(=O)Nc3ccc(F)cc32)[C@]12C(=O)Nc1ccccc12
inactive: T-47D breast 65.6% | BT-549 breast 91.6% | MDA-MB-435 melanoma 92% | SW-620 colon 97.8% | MCF7 breast 82.5% | HCT-116 colon 76.5% | HCC-2998 colon 101% | KM12 colon 94.1%

COc1ccc(-c2nn(-c3ccc(NC(=O)c4cc(Cl)cc(Cl)c4)cc3)cc2-c2ccncc2)cc1Cl
inactive: T-47D breast 67.4% | BT-549 breast 66.8% | MDA-MB-435 melanoma 68.6% | SW-620 colon 68.6% | MCF7 breast 73.7% | HCT-116 colon 55.7% | HCC-2998 colon 49.6% | KM12 colon 29.7%

O=C(O)c1ccc(-n2cc(/C=N/Nc3ccc(F)cc3)c(-c3cccc(C(F)(F)F)c3)n2)cc1
inactive: T-47D breast 73.2% | BT-549 breast 95.4% | MDA-MB-435 melanoma 57.8% | SW-620 colon 63.3% | MCF7 breast 46.4% | HCT-116 colon 66.3% | HCC-2998 colon 55.2% | KM12 colon 52.8%

CCN(CC)CCC(C(=O)O)(c1ccccc1)c1ccccc1
inactive: T-47D breast 77.7% | BT-549 breast 95.6% | MDA-MB-435 melanoma 98.3% | SW-620 colon 97.9% | MCF7 breast 91.8% | HCT-116 colon 90.9% | HCC-2998 colon 106% | KM12 colon 100%

COc1cc(NS(=O)(=O)c2ccc(N)cc2)ncn1
inactive: T-47D breast 103% | BT-549 breast 107% | MDA-MB-435 melanoma 99.8% | SW-620 colon 108% | MCF7 breast 94.7% | HCT-116 colon 103% | HCC-2998 colon 109% | KM12 colon 104%

O=C(Cn1c2ccccc2c2ccncc21)N/N=C/c1cc(O)c(O)c(O)c1
inactive: T-47D breast 98.2% | BT-549 breast 107% | MDA-MB-435 melanoma 111% | SW-620 colon 109% | MCF7 breast 106% | HCT-116 colon 101% | HCC-2998 colon 105% | KM12 colon 95.3%
